In the library only some 0.98% were active in any assay of this set; here they are far more common.
Calb biofilm kill = kills Candida albicans biofilms; C. albicans biofilm + clotrimazole, Alamar Blue; inhibition, % at 6 µM; 85,000 compounds, 0.14% hits; AID 834;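 active = inhibition above 20%; inactive = inhibition below 20%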;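 also: preformed 24 hr biofilms exposed to compound for 48 hr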
sdo1 growth = compounds rescuing growth of sdo1-depleted yeast, bone marrow failure model | 140,000 compounds, 0.21% hits | z-score at 10 µM | S. cerevisiae sdo1-depleted JHY4D growth rescue, OD600 30 h; hits give high values; pdr5 snq2 efflux-pump mutant strain | AID 817;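 active = z-score above 3 at both the 24 hr and the 30 hr optical density reads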
MRP1 act = MRP-1 activation | AID 799 | viability increase, % at 10 µM | H69AR cells + doxorubicin, viability rescue, CellTiter-Glo | 140,000 compounds, 0.61% hits;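 active = viability gain under doxorubicin at or above a set limit, the compound median plus 3 SD, cut at about 4.7% in these data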;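 also: MRP-1 overexpressing cells given doxorubicin 25 µM after compound pretreatment; 18-22 h compound pretreatment then 72 h with doxorubicin before readout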
MRP resist rev = compounds reversing MRP-mediated drug resistance; H69AR cells + 2 uM doxorubicin, CellTiter-Glo, 72 h; 85,000 compounds, 0.04% hits; differential viability (reversal), % at 10 µM;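 active = viability drop by adding the cancer drug above about 55%, with treated viability meeting a 40% cutoff, limit read from the data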;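 also: larger differential means the compound sensitizes cells more to doxorubicin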
sdo1 rescue conf = confirmation of growth rescue in SDO1-depleted yeast, bone marrow failure | 440 compounds, 44% hits | S. cerevisiae JHY4D (SDO1-depleted) growth rescue, OD600, 30 h; hits give high values; efflux-deficient strain, SNQ2 and PDR5 mutated | shares compounds with sdo1 growth | OD recovery (concentration not given with the values);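 active = yeast growth recovered at 30 hours, either rising with dose fitted slope above 0.001 or with average optical density gain above 0.07, some results past the limit were not filed as active; inactive = growth falling with dose or no effect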
Of the large screens only hits and unclear results are named; the others gave an inactive call (follow-up assays come after a bar, where shown); [ ] = another dose, or the depositor's remark.

CCOC(=O)c1nsnc1NCCSC(=N)N	sdo1 growth 6.2 (no result: Calb biofilm kill, MRP resist rev) | sdo1 rescue conf 0.094
N#Cc1ccccc1Cn1cc(/C=C/[N+](=O)[O-])c2ccccc21	none (no result: Calb biofilm kill, MRP resist rev)
O=C(NCCN=C1NS(=O)(=O)c2ccccc21)c1ccco1	sdo1 growth 3.8 (no result: Calb biofilm kill, MRP resist rev) | sdo1 rescue conf 0.085
COc1cccc(-n2c(CCn3nc(C)c([N+](=O)[O-])c3C)n[nH]c2=S)c1	sdo1 growth 3.2 (no result: Calb biofilm kill, MRP resist rev) | sdo1 rescue conf inactive
O=C(NCc1ccco1)c1ccc(Br)c(S(=O)(=O)N2CCCCC2)c1	sdo1 growth 4.7 | sdo1 rescue conf 0.072
CCOC(=O)c1nc(-c2ccc(OC)c(OC)c2)cnc1C#N	none (no result: Calb biofilm kill, MRP resist rev)
Cc1cccc2c(SCC(=O)NCC3CCCO3)nc(-c3ccc(F)cc3)nc12 (centres undefined)	none (no result: Calb biofilm kill, MRP resist rev) | sdo1 rescue conf 0.11
O=C(NCc1ccc(F)cc1)c1noc2c1CCCCC2	none
O=c1c2ccccc2nc(SCc2nc3ccccc3s2)n1CCCO	none (no result: Calb biofilm kill, MRP resist rev)
CCCCCCCC(=O)NC(Nc1ccc(S(N)(=O)=O)cc1)C(Cl)(Cl)Cl (centres undefined)	sdo1 growth 3.1 (no result: Calb biofilm kill, MRP resist rev) | sdo1 rescue conf 0.1
CCn1c(N)c(C(=O)NCc2ccc3c(c2)OCO3)sc1=S	none | sdo1 rescue conf inactive
O=C(CCC(=O)c1cccs1)NCC(=O)Nc1ccc(F)c(F)c1F	none (no result: Calb biofilm kill, MRP resist rev)
COC(=O)c1ccc(-c2nn(C)c(=O)c3ccccc23)cc1	sdo1 growth 8.5 | sdo1 rescue conf 0.076
O=C(N/N=C/c1ccc2c(c1)OCO2)C(O)c1ccccc1 (centres undefined)	none (no result: Calb biofilm kill, MRP resist rev)
CCOC(=O)c1nonc1NC(C)=O	none
CN(C)NC1CCS(=O)(=O)C1 (centres undefined)	none (no result: Calb biofilm kill, MRP resist rev)
Cc1cnc(C(=O)OCC(=O)N2c3ccccc3NC(=O)C2(C)C)cn1	none
CCOC(=O)c1c(NC(=S)Nc2ccc(F)cc2)sc2c1CCC2	none (no result: Calb biofilm kill, MRP resist rev)
Cc1ccc(Nc2cc(C)nc(NCc3ccccc3)n2)cc1	none (no result: Calb biofilm kill, MRP resist rev)
Cc1c(C(=O)N2CCC(C)CC2)sc2ncnc(N(C)c3ccccc3)c12	none
O=C(O)c1ccc(N/N=C/c2cccc(F)c2)cc1	none (no result: Calb biofilm kill, MRP resist rev)
COc1ccccc1NC(=O)c1nn(-c2cccc(C(F)(F)F)c2)ccc1=O	sdo1 growth 7.2 (no result: Calb biofilm kill, MRP resist rev) | sdo1 rescue conf inactive
CC(CCc1ccccc1)NC(=O)CN1CCN(Cc2ccccc2)C1=O (centres undefined)	none
Cc1cc(Cl)cc(Cl)c1CNc1c([N+](=O)[O-])c(=O)oc2ccccc12	none (no result: Calb biofilm kill, MRP resist rev)
CCCC(=O)Nc1ccc(C(=O)NNC(=O)COc2ccc(Br)c(C)c2)cc1	none (no result: Calb biofilm kill, MRP resist rev)
CCOC(=O)N1CCC(Nc2c(OCC)c(=O)c2=O)CC1	none
CCC1=NN(C(=O)c2cccnc2)C(O)(C(F)(F)F)C1 (centres undefined)	none (no result: Calb biofilm kill, MRP resist rev)
CNC(=O)COC(=O)c1cc(F)c(F)cc1Cl	none (no result: Calb biofilm kill)
NC(=O)NCc1ccc(Cl)cc1	none (no result: Calb biofilm kill, MRP resist rev)
c1ccc(CSc2nnc(SCc3ccccn3)s2)nc1	none
CC1CCN(C(=O)C2CCC(CNS(=O)(=O)c3cccc4cccnc34)CC2)CC1 (centres undefined)	sdo1 growth 9.6 | sdo1 rescue conf inactive
COc1ccc(Br)cc1C(=O)Nc1nnn(C)n1	none
COc1ccc(NC(=O)CSc2nc(N3CCCCC3)nc(N3CCCCC3)n2)cc1	none | sdo1 rescue conf 0.084
COc1cc(C(C)=O)ccc1COc1ccc(C(=O)OC(C)C(=O)NC(N)=O)cc1OC (centres undefined)	none (no result: Calb biofilm kill, MRP resist rev)
Cc1ccc(CNC(=O)CCCn2c(=O)[nH]c3ccccc3c2=O)cc1	sdo1 growth 8.9 | sdo1 rescue conf inactive
O=C(CN1CCc2ccccc2C1)c1cccs1	sdo1 growth 5.6 | sdo1 rescue conf 0.096
O=C(CCSCCc1ccncc1)NCCCN1CCOCC1	none | sdo1 rescue conf 0.1
COC(=O)C1CCN(C(=O)CCCOc2ccccc2)CC1	none (no result: Calb biofilm kill) | sdo1 rescue conf inactive
CCn1cc(CNC(=O)c2c(-c3c(Cl)cccc3Cl)noc2C)c(C)n1	none (no result: Calb biofilm kill, MRP resist rev)
O=C(Nc1ccc2c(c1)OCO2)C1CCCN(S(=O)(=O)Cc2ccccc2)C1 (centres undefined)	none | sdo1 rescue conf 0.082
COc1ccc(NC(=O)CN2CCCCC2)cc1	none
Cc1cc(C)c(C(N)=O)c(NC(=O)Nc2ccccc2Cl)n1	none (no result: Calb biofilm kill, MRP resist rev)
O=C(CN1CCN(c2cccc(Cl)c2)CC1)Nc1ccc([N+](=O)[O-])cc1C(=O)Nc1ccccc1F	sdo1 growth 14 (no result: Calb biofilm kill, MRP resist rev) | sdo1 rescue conf inactive
CC(C)NC(=O)CSCc1cccc(Br)c1	sdo1 growth 5.2 | sdo1 rescue conf inactive
COc1ccc(NC(=O)CSc2nccc(C)n2)cc1	none | sdo1 rescue conf inactive
CCCc1nnc(SCC(=O)N2CCCC2)n1CC1CCCO1 (centres undefined)	sdo1 growth 3.2 | sdo1 rescue conf inactive
Cc1cc(C)c(-c2c(O)c3c(n(C)c2=O)CC(C)(C)CC3=O)c(C)c1	sdo1 growth 10 (no result: Calb biofilm kill, MRP resist rev) | sdo1 rescue conf 0.08
Cc1ccccc1NC(NC(=O)OCCn1c([N+](=O)[O-])cnc1C)C(Cl)(Cl)Cl (centres undefined)	sdo1 growth 8.3 (no result: Calb biofilm kill, MRP resist rev) | sdo1 rescue conf 0.1
CC1CCCCC1NC(=O)C(Cc1ccccc1)NS(=O)(=O)c1cccs1 (centres undefined)	none
Cc1cc(C(=O)Nc2cc(C)n(Cc3ccc(Cl)cc3)n2)no1	none
CC(C)NC(=O)COC(=O)c1cc(F)c(F)cc1Cl	sdo1 growth 5.6 (no result: Calb biofilm kill, MRP resist rev) | sdo1 rescue conf 0.085
CCC(=O)NC1(C(F)(F)F)C(=O)Nc2c1c(=O)[nH]c(=O)n2Cc1ccco1 (centres undefined)	sdo1 growth 15 | sdo1 rescue conf inactive
COc1ccc(OC)c(-c2c3cc(O)c(=O)cc-3oc3cc(O)c(O)cc23)c1	sdo1 growth 5.7 (no result: Calb biofilm kill, MRP resist rev) | sdo1 rescue conf inactive
CCC1CCC2(CC1)NC(=O)N(CC(=O)c1c(C)[nH]c3ccccc13)C2=O (centres undefined)	none (no result: Calb biofilm kill, MRP resist rev)
Fc1ccc(-c2csc3ncnc(N4CCc5ccccc5C4)c23)cc1	none (no result: Calb biofilm kill, MRP resist rev)
COc1ccc(NC(=O)C2CCCCN2S(=O)(=O)c2ccc(F)cc2)cc1 (centres undefined)	none | sdo1 rescue conf inactive
O=C(CS(=O)(=O)Cc1ccccc1)Nc1ccc(Cl)cn1	none
Cc1nn(-c2ccccc2)c(C)c1C(=O)OCC(=O)N1c2ccccc2NC(=O)C1(C)C	sdo1 growth 14 | sdo1 rescue conf inactive
CCOc1ccc(Cl)cc1CSc1ncn[nH]1	none (no result: Calb biofilm kill, MRP resist rev)
CCOC(=O)c1c(NC(=S)Nc2ccc(C)cc2)sc2c1CCC2	none (no result: Calb biofilm kill, MRP resist rev) | sdo1 rescue conf 0.088
Cc1cc(C)nc(N=Nc2c(O)n(Cc3ccc(Cl)cc3)c3ccccc23)n1	none (no result: Calb biofilm kill, MRP resist rev)
Cc1n[nH]c(C)c1S(=O)(=O)N1CCCC(C(=O)Nc2ccc3c(c2)OCCO3)C1 (centres undefined)	none | sdo1 rescue conf 0.094
COc1ccc(Cl)cc1C(=O)Nc1nnn(C)n1	none | sdo1 rescue conf inactive
CC(=O)N(C1=C(O)c2ccccc2C(=O)C1=O)C1CCCCC1	sdo1 growth 3.1[12.9 µM] (no result: Calb biofilm kill, MRP resist rev) | sdo1 rescue conf 0.074
O=[N+]([O-])c1ccc(N/N=C\c2ccccc2OCc2ccccc2)cc1	none (no result: Calb biofilm kill, MRP resist rev) | sdo1 rescue conf inactive
